The nature of assay [1]: stimulators of nuclear beta-catenin in C2C12, primary screen, imaging, WNT3A-conditioned medium, mouse C2C12, NPC library (AID 1117326; in the data active = nuclear beta-catenin stimulation mostly above about 4.2%, no sharp cut-off; inactive = mostly below about 10%). Conditions: stronger effect = higher value.
The nature of assay [2]: stimulators of insulin release from INS-1E, primary screen, cell-based, 5 mM glucose, NPC library (AID 1117329;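 active = compound raises insulin release from rat beta cells at 5 mM glucose, no numeric limit stated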). Conditions: rat INS-1E insulin secretion, at 10 µM, stronger effect = higher value.
A short description of assay [3]: growth inhibition of GSK3B-pretreated HCT116 cells – cell-based, CellTiter-Glo, 0.2 to 20 µM (AID 1117336;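 active = compounds lowering colon cancer cell viability after pretreatment blocking the GSK3B kinase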). The following applies: HCT116 viability after GSK3B inhibitor, at 20 µM, stronger effect = higher value. (ATP-based viability assays read luminescence as a measure of living cells.)
A short description of assay [4]: inhibition of endothelial tube formation, primary screen, imaging, VEGF stimulated, CD31 staining, tube area, NPC library (AID 1117340;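 active = compound that reduces growth-factor-driven endothelial tube area in a mixed cell culture, no cutoff stated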). Conditions: VEGF-stimulated ADSC/ECFC co-culture, at 10 µM, stronger effect = higher value.
Assay [5] is described as follows: glucagon-like peptide 1 release enhancers, primary assay, NCI-H716 cell line, NPC library (AID 1117341;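 active = compound raises GLP1 secretion from the human gut endocrine cells, with no numeric limit stated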). Conditions: NCI-H716 cells, at 10 µM, stronger effect = higher value.
Assay [6] in a line: HCT116 colon cancer cell growth inhibition, primary screen, CellTiter-Glo luminescence, NPC library (AID 1117342;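 active = compounds that lower survival of HCT116 colon cancer cells in the luminescence readout, no numeric limit stated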). Conditions: at 20 µM (top of the series).
The nature of assay [7]: CellTiter-Glo luminescent readout of SW480 viability loss, NPC library primary (AID 1117343;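 active = compounds that lower viability of the colon cancer cells in the luminescence readout, with no numeric limit stated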). Conditions: CellTiter-Glo luminescence; at 20 µM (top of the series).
Assay [8] can be described thus: decreased DLD-1 cellular survival, CellTiter-Glo luminescent readout, NPC compound collection, primary HTS (AID 1117346;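 active = compounds that lower survival of DLD-1 colon cancer cells in the luminescence readout, no cutoff given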). Conditions: DLD-1 viability, CellTiter-Glo luminescence; at 20 µM (top of the series).
Assay [9] concerns the target 6-phosphogluconate dehydrogenase, decarboxylating (Homo sapiens) (UniProt P52209). The experiment in a line: 6PGD enzyme inhibitors, primary screen, biochemical, human, recombinant enzyme, NADPH absorbance (AID 1159550;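 active = at least 20% inhibition of 6-phosphogluconate dehydrogenase activity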). The following applies: recombinant 6PGD, NADPH absorbance 341 nm; at 10 µM; stronger effect = higher value.
The nature of assay [10]: sensitizers of A549 cells to miR-34 induction, primary screen, imaging, A549 dox-inducible miR-34, nuclei and caspase counts (AID 1347080;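 active = compounds whose cell count with miR-34 switched on is under 0.7 times the count with it off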). The following applies: A549 miR-34 inducible, Hoechst nuclei count, 48 h.
Assay [11] deals with NAD(+) hydrolase SARM1 (Homo sapiens) (UniProt Q6SZW1). The experiment in a line: SARM1 TIR NADase inhibitors, cell lysate, NAD-Glo luminescence (AID 1508614;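 active = compound whose remaining NAD level is above about 45 nM, limit read from the data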;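 note: higher remaining NAD means stronger inhibition of SARM1 NADase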). The following applies: SAM-TIR HEK293T lysate NADase, at 1 µM, stronger effect = higher value.
Chain of NAD(+) hydrolase SARM1 (Homo sapiens) (Q6SZW1 whole entry, looked up, the tested form may be a part): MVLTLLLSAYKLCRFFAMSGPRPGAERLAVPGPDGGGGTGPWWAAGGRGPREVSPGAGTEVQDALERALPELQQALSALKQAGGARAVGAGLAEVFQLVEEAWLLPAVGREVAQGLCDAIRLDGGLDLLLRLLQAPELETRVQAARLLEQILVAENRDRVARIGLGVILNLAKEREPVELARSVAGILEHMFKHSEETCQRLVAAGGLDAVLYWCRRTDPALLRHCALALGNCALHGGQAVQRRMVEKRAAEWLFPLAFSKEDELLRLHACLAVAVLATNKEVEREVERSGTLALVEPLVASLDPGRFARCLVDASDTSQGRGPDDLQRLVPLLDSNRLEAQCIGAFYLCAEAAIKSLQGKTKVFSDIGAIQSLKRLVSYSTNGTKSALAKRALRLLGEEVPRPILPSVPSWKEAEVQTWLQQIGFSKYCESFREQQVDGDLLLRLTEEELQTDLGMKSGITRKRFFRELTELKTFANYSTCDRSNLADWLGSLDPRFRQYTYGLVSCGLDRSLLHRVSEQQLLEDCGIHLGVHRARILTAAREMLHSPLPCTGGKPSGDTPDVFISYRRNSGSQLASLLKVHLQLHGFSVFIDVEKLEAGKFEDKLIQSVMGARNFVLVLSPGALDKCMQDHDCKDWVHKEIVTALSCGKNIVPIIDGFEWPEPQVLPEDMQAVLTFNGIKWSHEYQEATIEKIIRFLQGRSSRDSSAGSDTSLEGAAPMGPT
Assay [12] deals with Mitogen-activated protein kinase 7 (Homo sapiens) (UniProt Q13164). The experiment in a line: ERK5 transactivation activators in reporter cells, primary screen, cell-based, HTS (AID 1508626;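 active = luciferase signal above three times the same-plate solvent-only control wells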;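 note: luciferase driven by Gal4-ERK5 fusion binding five Gal4 sites before minimal TATA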). Conditions: HeLa Gal4-ERK5 transactivation, 18 h, at 5 µM, stronger effect = higher value.
Chain of Mitogen-activated protein kinase 7 (Homo sapiens) (Q13164 whole entry, looked up, the tested form may be a part): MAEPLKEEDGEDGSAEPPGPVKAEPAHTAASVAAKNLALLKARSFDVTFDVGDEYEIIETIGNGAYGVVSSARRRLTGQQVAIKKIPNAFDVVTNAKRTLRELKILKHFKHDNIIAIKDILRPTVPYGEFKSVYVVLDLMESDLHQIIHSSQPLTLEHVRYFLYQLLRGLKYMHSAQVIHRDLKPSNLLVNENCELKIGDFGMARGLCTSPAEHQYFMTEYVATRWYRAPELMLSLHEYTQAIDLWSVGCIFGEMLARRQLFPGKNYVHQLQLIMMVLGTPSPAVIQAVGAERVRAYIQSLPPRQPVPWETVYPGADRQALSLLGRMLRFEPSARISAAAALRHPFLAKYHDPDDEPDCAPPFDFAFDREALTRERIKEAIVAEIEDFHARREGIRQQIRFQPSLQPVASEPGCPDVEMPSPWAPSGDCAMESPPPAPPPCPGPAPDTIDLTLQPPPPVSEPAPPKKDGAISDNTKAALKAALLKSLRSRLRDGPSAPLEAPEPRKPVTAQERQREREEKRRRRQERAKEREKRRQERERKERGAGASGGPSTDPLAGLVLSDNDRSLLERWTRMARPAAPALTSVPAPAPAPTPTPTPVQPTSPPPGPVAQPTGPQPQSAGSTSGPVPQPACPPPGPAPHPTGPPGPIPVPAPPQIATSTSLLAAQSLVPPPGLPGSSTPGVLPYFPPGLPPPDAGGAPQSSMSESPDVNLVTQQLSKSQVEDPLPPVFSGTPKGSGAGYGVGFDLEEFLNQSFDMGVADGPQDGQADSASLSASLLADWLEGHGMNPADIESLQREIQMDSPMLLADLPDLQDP
The test system of another assay is F380Y. Put plainly: modulators of BK channel variants, profiling panel, selectivity assay, cell-based, U2OS BacMam, thallium flux, beta subunits (AID 1259406).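 Note: initial slope of Thallos dye fluorescence rise after thallium is added; log ratio against the mean of 0.3% DMSO vehicle wells on the same plate.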 Conditions: at 30 µM.
A further assay concerns F380Y/beta2Delta. The description is as above. The following applies: at 30 µM.
For assay [13], the target named is Calcium-activated potassium channel subunit alpha-1 (Homo sapiens) + Leucine-rich repeat-containing protein 26 (Homo sapiens) (UniProt Q12791+Q2I0M4). Described as above. The following applies: F380Y/Slo1WT/gamma1, at 30 µM.
Chain of Calcium-activated potassium channel subunit alpha-1 (Homo sapiens) + Leucine-rich repeat-containing protein 26 (Homo sapiens) (Q2I0M4 whole entry, looked up, one chain of several): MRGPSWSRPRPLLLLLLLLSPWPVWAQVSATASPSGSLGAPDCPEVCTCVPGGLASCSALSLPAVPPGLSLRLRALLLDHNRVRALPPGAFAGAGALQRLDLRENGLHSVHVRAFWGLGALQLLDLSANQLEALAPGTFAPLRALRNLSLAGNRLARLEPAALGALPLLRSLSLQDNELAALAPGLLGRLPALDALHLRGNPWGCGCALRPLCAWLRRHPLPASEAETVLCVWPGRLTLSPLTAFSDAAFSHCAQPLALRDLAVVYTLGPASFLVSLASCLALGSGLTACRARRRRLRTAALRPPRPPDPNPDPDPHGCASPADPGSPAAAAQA
The subject of a further assay is R275C. The description is as above. The following applies: at 30 µM.
The next assay relates to R275C/beta1. Described as above. The following applies: at 30 µM.
Another assay deals with R275C/beta2Delta. The description is as above. Conditions: at 30 µM.
Assay [14] can be described thus: differential killing of epithelial or mesenchymal cells, primary screen, imaging, PC-3E GFP, TEM4-18 mCherry, co-culture (AID 1345086;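 active = compounds killing one labelled cell type while sparing the other, by normalised counts and ratio limits, not self-fluorescent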;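 for all read-outs here: cells exposed to compound for 72 h before imaging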;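 for red/green cell ratio (normalised): normalised mesenchymal count divided by normalised epithelial count so high means epithelial killing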). Conditions: imaging cell counts, at 1 µM; for red/green cell ratio (normalised): actives lie on both sides, counts scaled to control wells, 1 = unselective.
Assay [15] is described as follows: survival rescue of mitochondrial mutant cells in low glucose, primary screen, MELAS cybrids, Rieske KO mouse fibroblasts, CellTiter-Glo (AID 1508586;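 active = mean z-score across replicates of 1.96 or higher in either the MELAS or the Rieske mutant cell line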;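 note: z relative to plate mean and SD of compound and empty wells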).
Setting [16] is: stronger effect = lower value, cell number ratio, induced over uninduced.
Where [17] appears, read: measured here: relative caspase fold change +Dox/-Dox.
Where [18] appears, read: measured here: total cells with miR-34 induction, stronger effect = lower value.
Setting [19] is: measured here: total cells without miR-34 induction.
The mark [20] stands for this setting: measured here: epithelial PC-3E GFP cell survival.
Setting [21] is: measured here: mesenchymal TEM4-18 mCherry cell survival.
Where [22] appears, read: MELAS cybrid survival, CellTiter-Glo 48 h, stronger effect = higher value.
Where [23] appears, read: Rieske KO mouse fibroblast survival, CellTiter-Glo 72 h.

Where “and” joins values, the source holds several entries; their conditions need not be identical. Equal values may be shown once. Some structures have more than one record in an assay (separate samples or runs), and their calls can disagree. Calls of active or inactive are those of the source.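 Rule for the calls, unless noted: active = thallium flux through the channel raised or lowered by more than 3 SD from vehicle-only wells, actives on both sides; inactive = the rest.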

For orientation: inhibition means the relative decrease from the control value, in per cent.

Chain of 6-phosphogluconate dehydrogenase, decarboxylating (Homo sapiens) (P52209 whole entry, looked up): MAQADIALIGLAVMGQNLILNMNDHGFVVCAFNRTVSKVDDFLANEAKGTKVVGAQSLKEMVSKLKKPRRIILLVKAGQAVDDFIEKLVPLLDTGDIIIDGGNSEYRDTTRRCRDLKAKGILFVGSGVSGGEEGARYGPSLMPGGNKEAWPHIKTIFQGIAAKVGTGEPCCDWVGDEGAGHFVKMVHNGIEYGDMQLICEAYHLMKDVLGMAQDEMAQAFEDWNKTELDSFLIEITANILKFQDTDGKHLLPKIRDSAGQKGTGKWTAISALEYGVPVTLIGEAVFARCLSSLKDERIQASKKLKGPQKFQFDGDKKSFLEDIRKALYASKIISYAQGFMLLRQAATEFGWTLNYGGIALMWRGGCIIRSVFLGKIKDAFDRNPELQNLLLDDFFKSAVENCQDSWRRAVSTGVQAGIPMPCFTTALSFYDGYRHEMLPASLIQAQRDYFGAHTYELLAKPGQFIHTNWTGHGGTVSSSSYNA

`CC1(C)O[C@@H]2C[C@H]3[C@@H]4CCC5=CC(=O)C=C[C@]5(C)[C@@]4(F)[C@@H](O)C[C@]3(C)[C@]2(C(=O)CO)O1`: the nuclear beta-catenin stimulation in [1] (at 10 µM) was -0.5% (inactive); in [1] (stimulation, at 2 µM), 3.8%. The insulin secretion stimulation in assay [2] was 3.4% (inactive). The viability decrease in assay [3] was 21.8% (inactive). For the same molecule, the tube area decrease in assay [4] was 0.2% (inactive). The GLP1 secretion stimulation in [5] is -1% (inactive). Further, the inhibition of viability in [6] was 8.4% (inactive). The viability decrease (inhibition) in assay [7] is 34.9% (inactive); in [8], -6.5% (inactive). The inhibition in [9] was 10.8% (inactive). Further, the fold change in assay [10] (setting [16]) was 0.992 (inactive); in [10] (setting [17]) it was 0.777. Besides, the figures for the cell count in assay [10] (setting [18]) and in assay [10] (setting [19]) were 7390 and 7450, respectively. In addition, in [11], the remaining NAD was 10 nM (inactive). In [12], the luciferase signal is 36 AU (inactive). The log fold change Tl+ flux in the assay on F380Y was 0.0424 (inactive); in the assay on F380Y/beta2Delta, -0.014 (inactive); in assay [13], 0.106 (active); in the assay with R275C, -0.0106 (inactive); in the assay on R275C/beta1, 0.0867 (inactive); in the assay on R275C/beta2Delta, 0.0611 (inactive).

Regarding `CNCCCC12CCC(c3ccccc31)c1ccccc12`, the nuclear beta-catenin stimulation in assay [1] (at 10 µM) is 1.9% (inactive); in assay [1] (stimulation, at 2 µM), -0.1%. In addition, in assay [2], the insulin secretion stimulation was 12.2% (inactive). Besides, the viability decrease in assay [3] was 55.6% (active). Moreover, the tube area decrease in assay [4] was 12.2% (inactive). The GLP1 secretion stimulation in assay [5] was 4.8% (inactive). For the same molecule, the inhibition of viability in assay [6] was 87.4% (active). The viability decrease (inhibition) was 121% (active) in [7] and 68.3% (active) in assay [8]. In assay [9], the inhibition was 8.09% (inactive). For the same molecule, the red/green cell ratio (normalised) in assay [14] was 0.89 (inactive). The figures for the normalised cell number in assay [14] (setting [20]) and in assay [14] (setting [21]) were 1.11 and 0.98, respectively. Further, the z-score in assay [15] (setting [22]) is -0.365 (inactive) and 0.126 (inactive) and 0.618 (inactive); in [15] (setting [23]), 0.802 and 0.382 and 0.29. Also, the remaining NAD in [11] is 10 nM (inactive). The luciferase signal in [12] was 48 AU (inactive). Moreover, the log fold change Tl+ flux in the assay with F380Y was 0.104 (inactive); in the assay on F380Y/beta2Delta, 0.203 (active); in assay [13], 0.0351 (inactive); in the assay with R275C, 0.0254 (inactive); with R275C/beta1, 0.285 (active); with R275C/beta2Delta, 0.217 (active).

In the case of `CC[C@]1(O)C[C@@H]2CN(CCc3c([nH]c4ccccc34)[C@@](C(=O)OC)(c3cc4c(cc3OC)N(C)[C@H]3[C@@](O)(C(=O)OC)[C@H](OC(C)=O)[C@]5(CC)C=CCN6CC[C@]43[C@@H]65)C2)C1`, the nuclear beta-catenin stimulation was 78.2% (active) and 46.4% (active) in assay [1] (at 10 µM); 49.7% and 61.6% in assay [1] (stimulation, at 2 µM). In [2], the insulin secretion stimulation is 5.8% (inactive) and 3.65% (inactive). Besides, the viability decrease in [3] was 84.6% (active) and 97.7% (active). Moreover, in assay [4], the tube area decrease is 108% (active) and 104% (active). Moreover, the GLP1 secretion stimulation in [5] was -1.3% (inactive) and 5.9% (inactive). Besides, the inhibition of viability in [6] is 79.8% (active) and 74.2% (active). Moreover, the viability decrease (inhibition) in [7] is 89.7% (active) and 76.2% (active); in [8] it was 84.7% (active) and 75.3% (active). The fold change is 1.08 (inactive) in assay [10] (setting [16]) and 0.797 in [10] (setting [17]). Moreover, the cell count in assay [10] (setting [18]) worked out at 794; in assay [10] (setting [19]), 738. Also, the remaining NAD in [11] is 10 nM (inactive). For the same molecule, the luciferase signal in [12] is 72 AU (inactive).

With `OCCN(CCO)c1nc(N2CCCCC2)c2nc(N(CCO)CCO)nc(N3CCCCC3)c2n1`, the nuclear beta-catenin stimulation is 0.7% (inactive) in [1] (at 10 µM) and 1.8% in assay [1] (stimulation, at 2 µM). Moreover, the insulin secretion stimulation in assay [2] was 0.7% (inactive). In addition, the viability decrease in assay [3] is 20.5% (inactive). Also, the tube area decrease in assay [4] was 8.6% (inactive). Further, the GLP1 secretion stimulation in assay [5] is 8% (inactive). Moreover, the inhibition of viability in [6] was 61.4% (active). The viability decrease (inhibition) in assay [7] is 41.1% (inactive); in [8], 4.3% (inactive). Also, in assay [9], the inhibition is 11% (inactive). Besides, in assay [14], the red/green cell ratio (normalised) is 1.08 (inactive). Besides, the normalised cell number in [14] (setting [20]) is 1.13; in assay [14] (setting [21]), 1.22. The z-score in [15] (setting [22]) is -0.622 (inactive) and 4.01 (active) and 2.55 (active); in assay [15] (setting [23]), -0.0206 and -0.634 and 4.9. In assay [11], the remaining NAD is 10 nM (inactive). Besides, in [12], the luciferase signal was 136 AU (inactive).

Values taken from PubChem BioAssay.
